{"source": "PubChem BioAssay (NCATS)", "note": "Records with an inconclusive call do not appear. A call without a number means that no potency is given here. Unmarked numbers belong to inactive results. The source made the active and inactive calls. Calls come from the whole dose curve; as a rule, active = well fitted cell-killing curve with a large enough effect; inconclusive = small, poorly fitted or top-dose-only effect, or effect the other way; inactive = flat fitted curve, though single readings scatter.", "data": [{"system": "CAOV3", "assay": "Primary qHTS to identify gynecologic anti-cancer compounds using libraries of approved drugs and bioactive compounds (AID 1345084); note: nearly all actives have a fitted effect of over 55% in size", "settings": "Gynecologic cancer cell panel viability, ATPlite luminescence, 48 h; series mostly up to 57.5 µM", "excerpt": "National Center for Advancing Translational Sciences [NCATS] Assay Overview: Chemotherapeutic drug responses vary from cancer to cancer and from patient to patient. These variations could be caused by a number of factors including patient genomic background, tumor mutations, tumor heterogeneity, and aspects of drug treatment. Chemotherapeutic drug resistance is also a common issue and can lead to ineffective treatment and patient death. Here we have profiled the cell killing effects of thousands of compounds to characterize the responses in three gynecological cancers, identify cancer-selective compounds, and understand the diversity of responses to these compounds from pan-cancer suppressors to single cell line selective compounds. In this assay, we screened a 7,914 compound drug library that included approved drug and bioactive compounds in six ovarian, three cervical, and […] placental cancer cell lines using the ATPlite assay for cell viability. […] The cervical cancer cell lines included HeLa, Ca Ski, and C-33 A. The placental cancer cell lines included JEG-3. HEK 293T cells were used as the control cell line to determine the selectivity index. ATPlite is a luminescence based assay reliant on the conversion of a luciferase substrate to light in the presence of ATP. As a cytotoxic compound will suppress growth and decrease the number of cells, the concentration of ATP will decrease, and less light signal will be detected in the well.\nAssay Protocol Summary: 1,000 cells in 4 uL of media were dispensed into white, solid bottom 1536-well plates using a Multidrop Combi (Thermo Scientific). The Assay plates were incubated for 16 hours at 37 C with 5% CO2 in assay plates, followed by the addition of 23 nL of DMSO or drug dissolved in DMSO. Each compound was assayed in five concentrations (0.092, 0.46, 2.3, 11.5, and 57.5 uM), using the automated Wako 1536 Pin Tool workstation and incubated at 37 C with 5% CO2 48 hours. 4 uL of ATPlite, the ATP monitoring reagent, was then added to the each well of the assay plates using the Multidrop Combi reagent dispenser followed by incubation for 15 minutes at room temperature. The resulting luminescence was measured using the ViewLux plate reader.", "values": [{"smiles": "O=C(O)C(Cc1cc(I)c(O)c(I)c1)c1ccccc1", "note": "(stereo not given)", "Potency": "inactive"}, {"smiles": "CCCN(CCC)S(=O)(=O)c1ccc(C(=O)O)cc1", "Potency": "inactive"}, {"smiles": "COc1ccc(CCN(C)CCCN2CCc3cc(OC)c(OC)cc3CC2=O)cc1OC", "Potency": "inactive"}, {"smiles": "Cl/C(=C\\n1cncn1)c1ccc(Cl)cc1Cl", "Potency": "inactive"}, {"smiles": "COC(=O)C(c1ccccc1Cl)N1CCc2sccc2C1", "note": "(stereo not given)", "Potency": "inactive"}, {"smiles": "CC(=O)O[C@]1(C(C)=O)CC[C@H]2[C@@H]3C=C(Cl)C4=CC(=O)CC[C@]4(C)[C@H]3CC[C@@]21C", "Potency": "inactive"}, {"smiles": "O=C(O)c1ccc(S(=O)(=O)N(Cl)Cl)cc1", "Potency": "inactive"}, {"smiles": "O=C(O)P(=O)(O)O", "Potency": "inactive"}, {"smiles": "C=CCN1CCc2nc(N)sc2CC1", "Potency": "inactive"}, {"smiles": "Clc1cccc(C(c2ccc3nc[nH]c3c2)n2ccnc2)c1", "note": "(stereo not given)", "Potency": "inactive"}, {"smiles": "NC(=O)n1c(O)c(C(=O)c2cccs2)c2cc(Cl)ccc21", "Potency": "inactive"}, {"smiles": "COc1ccc(C(=O)c2ccccc2)c(O)c1", "Potency": "inactive"}, {"smiles": "CCCCN1C[C@H](O)[C@@H](O)[C@H](O)[C@H]1CO", "Potency": "inactive"}, {"smiles": "c1ccc(-c2nc[nH]c2-c2ccccc2)cc1", "Potency": "inactive"}, {"smiles": "CC1(COc2ccc(CC3SC(=O)NC3=O)cc2)CCCCC1", "note": "(stereo not given)", "Potency": "inactive"}, {"smiles": "NC(=O)c1ccccc1O", "Potency": "inactive"}, {"smiles": "O=C(NC1CCN(CCc2c[nH]c3ccccc23)CC1)c1ccccc1", "Potency": "inactive"}, {"smiles": "CCCCNc1ccc(C(=O)OCCOCCOCCOCCOCCOCCOCCOCCOCCOC)cc1", "Potency": "inactive"}, {"smiles": "NCCNc1cccc2ccccc12", "Potency": "inactive"}, {"smiles": "C#C[C@]1(O)CC[C@H]2[C@@H]3CCC4=Cc5oncc5C[C@]4(C)[C@H]3CC[C@@]21C", "Potency": "inactive"}, {"smiles": "CCCCNC(=O)NS(=O)(=O)c1ccc(N)cc1", "Potency": "inactive"}, {"smiles": "CC(C)NCC(O)c1ccc2ccccc2c1", "note": "(stereo not given)", "Potency": "inactive"}, {"smiles": "CCCCC(CC)CN1CN(CC(CC)CCCC)CC(C)(N)C1", "note": "(stereo not given)", "Potency": "inactive"}, {"smiles": "N[C@H](C(=O)O)[C@@H](O)c1ccc(O)c(O)c1", "Potency": "inactive"}, {"smiles": "CCOCCn1c(N2CCCN(C)CC2)nc2ccccc21", "Potency": "inactive"}, {"smiles": "CCNC(=O)/C=C/c1cccc(Br)c1", "Potency": "inactive"}, {"smiles": "CCOc1ccc(NC(C)=O)cc1", "Potency": "inactive"}, {"smiles": "N/C(=N\\N=C\\c1ccc(Cl)cc1)N/N=C/c1ccc(Cl)cc1", "Potency": "inactive"}, {"smiles": "COc1cc(C)nc(-n2nc(C)cc2OC)n1", "Potency": "inactive"}, {"smiles": "O=C1[C@H](CC[C@H](O)c2ccc(F)cc2)[C@@H](c2ccc(O)cc2)N1c1ccc(F)cc1", "Potency": "inactive"}, {"smiles": "O=C(Oc1cccc2cccnc12)c1ccccc1", "Potency": "inactive"}, {"smiles": "CC(C)(Cc1c[nH]c2ccccc12)NCC(O)COc1ccccc1C#N", "note": "(stereo not given)", "Potency": "inactive"}, {"smiles": "CN1CCC(OC(c2ccccc2)c2ccccc2)CC1", "Potency": "inactive"}, {"smiles": "C#C[C@]1(O)CC[C@H]2[C@@H]3[C@H](C)CC4=C(CCC(=O)C4)[C@H]3CC[C@@]21C", "Potency": "inactive"}, {"smiles": "CCCCCCCCCCCCCCCC(=O)O", "Potency": "inactive"}, {"smiles": "CCN[C@@H]1C[C@H](N)[C@@H](OC2OC(CN)=CCC2N)[C@H](O)[C@H]1O[C@H]1OC[C@](C)(O)[C@H](NC)[C@H]1O", "note": "(stereo not given in full)", "activity change, negative = cytotoxicity": "0% [at 0.462 µM]"}, {"smiles": "CN1CCN(c2c(F)cc3c(=O)c(C(=O)O)cn4c3c2SCC4)CC1", "Potency": "inactive"}, {"smiles": "C/C=C/C=N/NC(=O)c1ccncc1", "Potency": "inactive"}, {"smiles": "CCc1nn(CCCN2CCN(c3cccc(Cl)c3)CC2)c(=O)n1CCOc1ccccc1", "Potency": "inactive"}, {"smiles": "C=C1c2cccc(O)c2C(O)=C2C(=O)[C@]3(O)C(O)=C(C(N)=O)C(=O)[C@@H](N(C)C)[C@@H]3[C@@H](O)[C@H]12", "Potency": "inactive"}]}]}
